The values below come from PubChem BioAssay (NCI).

Compounds without any hit were thinned out: in the full panel of roughly 83,000, 20% have a hit.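 Note: values are percent growth. 100 is the growth of untreated cells, values between 100 and 0 indicate rising inhibition; between -100 and 0 indicates cell death.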 Values without a mark were called inactive. Activity calls are given as the source filed them. The calls were made as follows: active = growth percent below 10; inactive = the rest.

Among the test systems are SR leukemia; RPMI-8226 leukemia; OVCAR-8 ovarian; OVCAR-5 ovarian; OVCAR-4 ovarian; SK-OV-3 ovarian; IGROV1 ovarian; OVCAR-3 ovarian; HS 578T breast; NCI/ADR-RES ovarian.
Common to all, as to test: NCI-60 one-dose screen, 48 h (100 = growth as untreated, 0 = no growth, -100 = all killed)
Common to all, as to conditions: 10 µM unless noted

On to `O=c1[nH]nc(-c2ccccc2)c2sc3ncc(-c4ccc(Br)cc4)n3c12`, for which the growth is 26.1% in the test with SR leukemia; 12.4% with RPMI-8226 leukemia; 46.5% with OVCAR-8 ovarian; 90.4% in the test on OVCAR-5 ovarian; 85.5% in the test with OVCAR-4 ovarian; 70.6% in the test on SK-OV-3 ovarian. The growth in the test on IGROV1 ovarian was 40.4%; with OVCAR-3 ovarian it was 0.339% (active); in the test with HS 578T breast, 32.4%; in the test on NCI/ADR-RES ovarian, 98.2%.
Regarding `C=C(C)[C@@H]1CC[C@]2(C(=O)N[C@H](CO)Cc3ccccc3)CC[C@]3(C)[C@H](CC[C@@H]4[C@@]5(C)CCCNC(C)(C)[C@@H]5CC[C@]43C)[C@@H]12`, the growth in the test on SR leukemia is -56.8% (active); in the test on RPMI-8226 leukemia it was -49.3% (active); in the test on OVCAR-8 ovarian, -76.3% (active); in the test with OVCAR-5 ovarian, -93.5% (active); with OVCAR-4 ovarian, -80.9% (active); in the test with SK-OV-3 ovarian, -96.2% (active). In addition, the growth is -78.8% (active) in the test on IGROV1 ovarian, -95.9% (active) with OVCAR-3 ovarian, -60.5% (active) with HS 578T breast and -67.6% (active) with NCI/ADR-RES ovarian.
As for `CCCCCCOc1ccc(/C=N/Nc2cc(C)nc3ccc(Cl)cc23)cc1`, the growth in the test on SR leukemia was -7.39% (active); in the test on RPMI-8226 leukemia, -35.3% (active); with OVCAR-8 ovarian it was -36.4% (active); in the test with OVCAR-5 ovarian it was 26.5%; in the test on OVCAR-4 ovarian, -58.1% (active); in the test with SK-OV-3 ovarian, 90.2%. The growth in the test on IGROV1 ovarian is -79% (active); in the test with OVCAR-3 ovarian, -97% (active); in the test on HS 578T breast, 28.5%; in the test on NCI/ADR-RES ovarian, -27.8% (active).
Consider `Cc1c(C(=O)NCCC(=O)NO)sc2ncnc(Nc3ccc(F)c(Cl)c3)c12`, for which the growth in the test with SR leukemia was 111%; with RPMI-8226 leukemia it was 110%; with OVCAR-8 ovarian, 101%; in the test on OVCAR-5 ovarian, 108%; in the test on OVCAR-4 ovarian it was 109%; in the test with SK-OV-3 ovarian it was 129%. Moreover, the growth was 106% with IGROV1 ovarian, 107% in the test on OVCAR-3 ovarian, 103% in the test on HS 578T breast and 101% in the test with NCI/ADR-RES ovarian.
For `CN1C(N2CCN(S(=O)(=O)c3ccccc3)CC2)=NS(=O)(=O)c2ccccc21`, the growth with SR leukemia is 32.2%; with RPMI-8226 leukemia, 98.4%; with OVCAR-8 ovarian it was 80%; with OVCAR-5 ovarian it was 97.9%; in the test with OVCAR-4 ovarian, 111%; in the test with SK-OV-3 ovarian it was 109%. In addition, the growth in the test with IGROV1 ovarian was -25.4% (active); in the test with OVCAR-3 ovarian it was 101%; in the test on HS 578T breast it was 82.5%; in the test with NCI/ADR-RES ovarian, 99.7%.
`CCNC(=O)Oc1ccc(/C(=C(\C)c2ccccc2)c2ccc(OCCCN(C)C)cc2)cc1`: the growth with SR leukemia was 10.2%; with RPMI-8226 leukemia it was 66.6%; in the test on OVCAR-8 ovarian it was 86.5%; in the test on OVCAR-5 ovarian, 81.4%; in the test with OVCAR-4 ovarian, 84.4%; with SK-OV-3 ovarian, 80.7%. Also, the growth in the test with IGROV1 ovarian was 87.5%; in the test with OVCAR-3 ovarian, 85.3%; in the test on HS 578T breast it was 57%; in the test with NCI/ADR-RES ovarian, 81.6%.
With `Cc1ccc(S(=O)(=O)NNC(=O)/C(=C\c2ccc(Cl)cc2)c2nc3ccccc3s2)cc1`, the growth in the test with SR leukemia was 72.8%; with RPMI-8226 leukemia it was 87%; in the test on OVCAR-8 ovarian, 88.1%; with OVCAR-5 ovarian it was 110%; with OVCAR-4 ovarian, 94.2%; in the test on SK-OV-3 ovarian, 105%. Moreover, the growth with IGROV1 ovarian was 91.4%; in the test with OVCAR-3 ovarian, 96%; in the test on HS 578T breast, 98.1%; in the test on NCI/ADR-RES ovarian, 97.8%.
On to `Fc1ccc(-c2cn3c(nc4ccccc43)c(-c3ccccc3)n2)cc1`, for which the growth is 91.5% in the test on SR leukemia; 111% in the test on RPMI-8226 leukemia; 73.7% in the test on OVCAR-8 ovarian; 111% in the test with OVCAR-5 ovarian; 67.1% in the test on OVCAR-4 ovarian; 105% in the test on SK-OV-3 ovarian. The growth in the test with IGROV1 ovarian is 81.8%; in the test on OVCAR-3 ovarian, 111%; in the test on HS 578T breast, 76.7%; in the test on NCI/ADR-RES ovarian, 89.3%.
`CC(Sc1nc2sc3c(c2c(=O)n1-c1ccc(Cl)cc1)CCCC3)C(=O)Nc1nc(-c2ccc(Br)cc2)cs1` (stereo not given): the growth in the test on SR leukemia was 97.6%; with RPMI-8226 leukemia it was 102%; with OVCAR-8 ovarian, 103%; in the test with OVCAR-5 ovarian it was 93.9%; in the test on OVCAR-4 ovarian, 109%; in the test on SK-OV-3 ovarian, 96.6%. Moreover, the growth was 96% in the test on IGROV1 ovarian, 114% in the test with OVCAR-3 ovarian, 112% in the test with HS 578T breast and 95.6% in the test on NCI/ADR-RES ovarian.
For `Brc1ccc(Nc2csc(-c3ccccn3)n2)cc1`, the growth in the test on SR leukemia is 97.3%; in the test with RPMI-8226 leukemia it was 98%; in the test with OVCAR-8 ovarian, 98.6%; in the test with OVCAR-5 ovarian, 76.6%; with OVCAR-4 ovarian, 101%; in the test on SK-OV-3 ovarian, 82.8%. Further, the growth was 63.4% in the test with IGROV1 ovarian, 95.7% in the test with OVCAR-3 ovarian, 92.4% with HS 578T breast and 93.5% in the test on NCI/ADR-RES ovarian.
Take `COc1cccc(C(=O)NNc2nc(Cl)nc(N3CCN(C(c4ccccc4)c4ccccc4)CC3)n2)c1`: the growth with SR leukemia was -23.8% (active); in the test with RPMI-8226 leukemia it was 88%; with OVCAR-8 ovarian, 71.1%; with OVCAR-5 ovarian, 97.3%; in the test on OVCAR-4 ovarian, 72.2%; with SK-OV-3 ovarian, 96%. For the same compound, the growth in the test on IGROV1 ovarian is 2.85% (active); with OVCAR-3 ovarian it was 10.5%; in the test with HS 578T breast, 91.6%; in the test on NCI/ADR-RES ovarian, 88%.
With `CCOC(=O)C1=C(CCl)NC(=O)NC1c1ccc2c(c1)OCO2` (stereo not given), the growth was 28% with SR leukemia; 15.3% in the test on RPMI-8226 leukemia; 45.7% in the test with OVCAR-8 ovarian; 24.6% in the test on OVCAR-5 ovarian; 32.5% with OVCAR-4 ovarian; 81.8% in the test on SK-OV-3 ovarian. In addition, the growth with IGROV1 ovarian is 37.2%; in the test with OVCAR-3 ovarian, 24.8%; in the test with HS 578T breast, 71.9%; in the test on NCI/ADR-RES ovarian, 58.6%.
